Among the data in ChEMBL document CHEMBL3988442, “University of Dundee, Small-Polar-MMV Screening Library” (2021) are Percent Effect values, retold here.

In the experiment the target is Shiga toxin 2 (Escherichia coli O157:H7) (UniProt P09385+P09386). Briefly: E. coli 0.157:H7 Shiga Toxin SOP - stx2 screening assay. The experiment is classed as functional. More on the design: scale not given: direction of the effect not stated beside the values. Conditions: 30 µM.
As for `CC(C(=O)NCc1ccnc(N(C)C)c1)n1cncn1` (stereo not given), the Percent Effect was -9.74%.

With `Cc1ccc(C(=O)N2CCN(C(=O)NC(C)Cn3ccnc3)CC2)o1` (stereo not given), the Percent Effect is 17.6%.

Take `CS(=O)(=O)NCc1nnc2n1CCN(CC1CC1)C2`: the Percent Effect is 4.81%.

As to `Cc1nc(N2CCN(C(=O)C(C)(C)C)CC2)cc(-n2cnc(C)c2C)n1`, the Percent Effect was -43.6%.

For `CC(CNC(=O)N1CCSCC1)Cc1cccs1` (stereo not given), the Percent Effect is 6.01%.

As to `C[C@H]1C[C@@H]2CCN(C(=O)c3cccn3C)C[C@H]2O1`, the Percent Effect is -0.37%.

As to `O=C(c1cc(Cl)c2c(c1)OCO2)N1CCN(c2ccccn2)CC1`, the Percent Effect came to 18.3%.

In the case of `c1cnnc(N2CCCC2CNc2ncnc3c2CCC3)c1` (stereo not given), the Percent Effect turned out to be 2.94%.

For the compound `Cc1nnc2n1CCN(CCOc1ccccc1)C2`, the Percent Effect was -21.5%.

On to `Cn1nc(C2CCCN(C(=O)Cc3ccsc3)C2)c2nccnc21` (stereo not given), for which the Percent Effect came out at 7.06%.

As to `Cc1cc(CN(C)C(=O)c2cccc(N3CCCC3=O)c2)no1`, the Percent Effect is -12.4%.

On to `CCc1noc(C)c1C(=O)N1CCCC1c1c(C)nn(C)c1OC` (stereo not given), for which the Percent Effect worked out at 5.57%.

In the case of `Fc1ccc(CN2CCC(c3n[nH]c4nccnc34)CC2)cc1F`, the Percent Effect was -8.59%.

Take `CC(C)c1nn(C)c(N(C)C)c1CNCc1cccc(CN(C)C)c1`: the Percent Effect amounted to 31.8%.

As for `Cc1cc(C(F)(F)F)c2c(C3CCN(S(=O)(=O)N(C)C)CC3)noc2n1`, the Percent Effect was 0.93%.

As for `O[C@]1(c2ccccn2)CC[C@@H]2CN(Cc3cccc4ncccc34)C[C@@H]21`, the Percent Effect is -21.3%.

With `CCc1ccc(CCC(=O)N2CCOCC2c2ncon2)cc1` (stereo not given), the Percent Effect worked out at 20.7%.

Consider `COCCN1C[C@@H](C)[C@@]2(COCCN(C(=O)c3cnc(C)cn3)C2)C1`, for which the Percent Effect was -19.1%.

As for `Cc1cc(CN2CCCC2Cn2cncn2)no1` (stereo not given), the Percent Effect is -0.0947%.

On to `Cc1[nH]/c(=N\C(=O)c2csc(NC3CC3)n2)sc1C`, for which the Percent Effect came to 7.35%.

`O=C(NC1COC2(CCN(Cc3ccccn3)CC2)C1)c1ccccn1` (stereo not given): the Percent Effect is -29.1%.

On to `Cc1ccc2c(c1)CN(C(=O)c1ccccc1F)C(CN(C)C)CO2` (stereo not given), for which the Percent Effect amounted to 3.26%.

Consider `CS(=O)(=O)N1CCC(Oc2cnccn2)CC1`, for which the Percent Effect is -5.3%.

Consider `CC(O)CN(CC(=O)NC(=O)NCC(F)(F)F)c1ccccc1` (stereo not given), for which the Percent Effect was determined as 29.2%.

`CCc1nnc2n1CC(CNCc1ccncc1)CC2` (stereo not given): the Percent Effect was -13.5%.

On to `CCOc1nnc(CN2CCC(N(C)Cc3noc(C)n3)C2)s1` (stereo not given), for which the Percent Effect came to 24.4%.

In the case of `COCCCN(CCOC)C(=O)Nc1ccccc1Br`, the Percent Effect is -6.69%.

In the case of `CC(C)(C)n1ncc2c1CCCC2NCc1cccc2c1OCO2` (stereo not given), the Percent Effect is -1.18%.

On to `CNC(=O)NC(=O)Cn1cc(-c2ccccc2)cn1`, for which the Percent Effect is 5.7%.

Regarding `Cc1nc(COC[C@@H]2CC[C@H]3[C@H](CCN3S(C)(=O)=O)O2)cs1`, the Percent Effect amounted to 1.49%.

For `Cc1nn2cccnc2c1C(=O)N1CCCC(Nc2ccccc2)C1` (stereo not given), the Percent Effect came out at 8.26%.

As to `CC(C)NC(=O)Cn1cc(-c2ccccc2)cn1`, the Percent Effect was determined as 2.98%.

`Cc1ccc(C)c(C(C(=O)O)N2CCCN(Cc3ccccn3)CC2)c1` (stereo not given): the Percent Effect worked out at 2.34%.

Turning to `O=C(CCC1CCN(Cc2ncc[nH]2)CC1)Nc1ccccc1Cl`, the Percent Effect is -7.7%.

For `CSCC[C@H](N)C(=O)NCc1cc2n(n1)CCCN(C(=O)C1CCC1)C2`, the Percent Effect was determined as 2.24%.

For `COc1cc(C)sc1C(=O)N1CC(c2cccnc2)C1`, the Percent Effect is 12.6%.

For `Cc1ncc(-c2ccnc(N3CCCCC3)n2)c(=O)[nH]1`, the Percent Effect was -19.6%.

As for `CCC(CC)c1cc(CNC(=O)N2CCOC(C)C2)on1` (stereo not given), the Percent Effect was -11.9%.

For `Cn1c(CC2CCS(=O)(=O)C2)nnc1SCCOc1ccccc1F` (stereo not given), the Percent Effect is -10.2%.

Turning to `COc1cccc(C2CC(=O)Nc3nc(N)sc32)c1OC` (stereo not given), the Percent Effect was -20%.
